In a collection of fitness landscapes (doi:10.1016/j.celrep.2020.107928):
Over roughly 81,000 sequences, “one-hybrid fitness for binding NBS DNA” has its median near -0.1; the highest 2% begin near 0.36. The sample as a whole holds a higher share of the highest values than the screen did.

B1: Caulobacter ParB omega fusion; a variant is named by its letters at X, in order, B8GW30 (parent)
chain: MESVVVGEPGMSEGRRGLGRGLSALLGEVDAAPAQAPGEQLGGSREAPIEILQRNPDQPRRTFREEDLEDLSNSIREKGVLQPILVRPSPDTAGEYQIVAGERAWRAAQRAGLKTVPIMVRELDDLAVLEIGIIENVQRADLNVLEEALSYKVLMEKFERTQENIAQTIGKSXSHVANXMRLLXLPDEVQSYLVSGELTAXHARAIAAAADPVALAKQIIEGGLSVRETEALARKAPNLSAGKSKGGRPPRVKDTDTQALESDLSSVLGLDVSIDHRGSTGTLTITYATLEQLDDLCNRLTRGI

Variants of: B1
Assay: one-hybrid fitness for binding NBS DNA (the Noc-binding site; scaled: cognate 1, non-cognate 0); higher = stronger binding
Conditions: with NBS DNA site
In short: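 On M9-minus-histidine containing 0.1 mM IPTG and 5 mM 3-AT, E. coli USO cells with a HIS3 reporter, site 19 bp from the promoter, grew 48 hours at 37°C to select Caulobacter ParB libraries randomised at four specificity codons. Plasmids from before and after were Illumina-sequenced, with three replicate libraries pooled and variants under 10 reads left out. Fitness is the log change in variant-to-wild-type read ratio, rescaled against cognate and non-cognate.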

one-hybrid fitness for binding NBS DNA, 0.565:
RTST

one-hybrid fitness for binding NBS DNA, 0.397:
QQWS

one-hybrid fitness for binding NBS DNA, 0.24:
RGKT

one-hybrid fitness for binding NBS DNA, 0.408:
EAPR
AEPR

one-hybrid fitness for binding NBS DNA, 0.237:
RNKH

one-hybrid fitness for binding NBS DNA, 0.224:
KQRS

one-hybrid fitness for binding NBS DNA, 0.414:
RRVC

one-hybrid fitness for binding NBS DNA, 0.284:
QQFS

one-hybrid fitness for binding NBS DNA, 0.386:
RHMS

one-hybrid fitness for binding NBS DNA, 0.532:
EAPF

one-hybrid fitness for binding NBS DNA, 0.606:
RKNS

one-hybrid fitness for binding NBS DNA, 0.352:
RTIT

one-hybrid fitness for binding NBS DNA, 0.575:
RTGT

one-hybrid fitness for binding NBS DNA, 0.368:
RAAS

one-hybrid fitness for binding NBS DNA, 0.464:
QQTT

one-hybrid fitness for binding NBS DNA, 0.648:
QQTR

one-hybrid fitness for binding NBS DNA, 0.435:
QQAS

one-hybrid fitness for binding NBS DNA, 0.213:
NRKT

one-hybrid fitness for binding NBS DNA, 0.433:
RHAS
QQTS

one-hybrid fitness for binding NBS DNA, 0.427:
IEPR

one-hybrid fitness for binding NBS DNA, 0.312:
QQRP

one-hybrid fitness for binding NBS DNA, 0.207:
RTSH

one-hybrid fitness for binding NBS DNA, 0.714:
QQRS

one-hybrid fitness for binding NBS DNA, 0.378:
TTRR
RRSK

one-hybrid fitness for binding NBS DNA, 0.381:
RNNR

one-hybrid fitness for binding NBS DNA, 0.383:
RLAS

one-hybrid fitness for binding NBS DNA, 0.848:
QRKT

one-hybrid fitness for binding NBS DNA, 0.391:
RCRC

one-hybrid fitness for binding NBS DNA, 0.345:
RIAS

one-hybrid fitness for binding NBS DNA, 0.535:
RNKR

one-hybrid fitness for binding NBS DNA, 0.629:
QTNS

one-hybrid fitness for binding NBS DNA, 0.206:
QQNM

one-hybrid fitness for binding NBS DNA, 0.22:
QQLH

one-hybrid fitness for binding NBS DNA, 0.686:
RRIR

one-hybrid fitness for binding NBS DNA, 0.238:
DRKR

one-hybrid fitness for binding NBS DNA, 0.356:
RTWT

one-hybrid fitness for binding NBS DNA, 0.515:
QQNS

one-hybrid fitness for binding NBS DNA, 0.329:
QQRL

one-hybrid fitness for binding NBS DNA, 0.424:
RSAS

one-hybrid fitness for binding NBS DNA, 0.373:
QQLS

one-hybrid fitness for binding NBS DNA, 0.388:
RNNS

one-hybrid fitness for binding NBS DNA, 0.443:
QQGS

one-hybrid fitness for binding NBS DNA, 0.363:
RRHC

one-hybrid fitness for binding NBS DNA, 0.234:
RTET

one-hybrid fitness for binding NBS DNA, 0.645:
QQRH

one-hybrid fitness for binding NBS DNA, 0.605:
RRPR

one-hybrid fitness for binding NBS DNA, 0.504:
RNRR

one-hybrid fitness for binding NBS DNA, 0.222:
QCNQ

one-hybrid fitness for binding NBS DNA, 0.327:
QTNN

one-hybrid fitness for binding NBS DNA, 0.301:
RRLC

one-hybrid fitness for binding NBS DNA, 0.355:
RSRC

one-hybrid fitness for binding NBS DNA, 0.262:
TCKR

one-hybrid fitness for binding NBS DNA, 0.456:
KRVR

one-hybrid fitness for binding NBS DNA, 0.335:
QTDH

one-hybrid fitness for binding NBS DNA, 0.351:
RRKW
RSMS

one-hybrid fitness for binding NBS DNA, 0.849:
KRKR

one-hybrid fitness for binding NBS DNA, 0.489:
RNKS

one-hybrid fitness for binding NBS DNA, 0.294:
RCIR

one-hybrid fitness for binding NBS DNA, 0.244:
QTNF

one-hybrid fitness for binding NBS DNA, 0.476:
QQHS
RCAS

one-hybrid fitness for binding NBS DNA, 0.41:
RRRK

one-hybrid fitness for binding NBS DNA, 0.319:
RCVT
KLKR

one-hybrid fitness for binding NBS DNA, 0.537:
RTQT

one-hybrid fitness for binding NBS DNA, 0.452:
RTMS

one-hybrid fitness for binding NBS DNA, 0.494:
RTYT

one-hybrid fitness for binding NBS DNA, 0.454:
RTAS

one-hybrid fitness for binding NBS DNA, 0.201:
RTPT

one-hybrid fitness for binding NBS DNA, 0.466:
QQRN

one-hybrid fitness for binding NBS DNA, 0.286:
QQRD

one-hybrid fitness for binding NBS DNA, 0.264:
QQTH

one-hybrid fitness for binding NBS DNA, 0.406:
QQYS

one-hybrid fitness for binding NBS DNA, 0.69:
QRVT

one-hybrid fitness for binding NBS DNA, 0.755:
RRVT

one-hybrid fitness for binding NBS DNA, 0.295:
RHRC

one-hybrid fitness for binding NBS DNA, 0.814:
RRKT

one-hybrid fitness for binding NBS DNA, 0.428:
QQQS

one-hybrid fitness for binding NBS DNA, 0.208:
QQSH

one-hybrid fitness for binding NBS DNA, 0.704:
RTRT

one-hybrid fitness for binding NBS DNA, 0.436:
QQSS

one-hybrid fitness for binding NBS DNA, 0.586:
RKMS

one-hybrid fitness for binding NBS DNA, 0.412:
RKDS
RCMS

one-hybrid fitness for binding NBS DNA, 0.331:
QTDS

one-hybrid fitness for binding NBS DNA, 0.431:
QTNY
RCAW

one-hybrid fitness for binding NBS DNA, 0.282:
QQDS

one-hybrid fitness for binding NBS DNA, 0.372:
TTKR

one-hybrid fitness for binding NBS DNA, 0.377:
QTNQ

one-hybrid fitness for binding NBS DNA, ≤ 0.2:
RQIE
ITGG
VFDW
QNAP
SDVV
ANIL
GEAG
AWVG
LYSD
VKHG
FRVT
LRPY
RPRC
AGSH
ISGM
RNKN
RNYR
RNNP
RNVS
RNIR
RNVR
RNDS
GHAT
IAAT
AKCT
RNND
RNDR
TPFG
MWSR
HRYM
RCVC
RPVC
PACV
QHSI
QQQH
QQQN
QQYF
QQFF
DWKY
RGQM
NLNF
VHRM
GFMT
YDNR
NHAS
GPQT
EHTR
QQSN
QQYN
QQWF
QQDN
QQHN
QQWG
QQHD
AVSG
DTKE
VVTF
TFLI
TFAN
CKWT
QQGP
QQGN
QQLP
DMCG
LNDN
HIRY
MHFS
ATTP
ESGF
LAAR
SNHH
VFVQ
PNVF
NEKR
QQAM
VHVQ
TYPP
SRMD
YAHL
DRKT
SAIP
QINI
TTYR
TTVR
TTDR
LKIL
PMKT
LRKL
DLDT
NAVF
TRTI
AVGC
GGMT
TPSP
YMFT
KCVR
DRVR
IHAG
CWRR
HRDS
RKND
RKNN
RKDP
RKDD
FIER
PSMI
EAPS
EAIR
EAPH
ECPR
HVLW
ITMG
VHNR
LWVP
VKGG
EIGT
RTQM
RTSP
RTQC
GGKA
AFLS
RKPM
QSHF
CTPF
PLPM
KIKM
HHNR
NSTM
RTGG
RTGC
YFNT
RSSK
RRDK
RCSK
MRQS
MFRF
LRHC
KHAS
CVNW
REMW
IEPS
TEPR
AEIR
IEYR
LSRY
SFFN
EDND
AQKT
RCPR
RRPP
RRID
WWTF
WLEG
FKSG
IVTP
PVGL
RHMH
RTMH
RKMN
RKMD
RHMD
RPMS
RTMD
WRRW
DIYS
HNSK
TLTK
QTDY
QTDQ
QSNY
HFFR
RCTP
EWRC
YVHE
VDSG
HSAM
VVYR
RSAD
RSAW
RTAD
RSAP
RTAP
RMAH
RPAW
RMAN
SWHQ
IRHW
EMAM
DYQG
TGTL
WNAL
RLAP
RAAD
RLAH
RAAH
RHAP
RPAS
RHAN
TIIA
APSV
HMQC
LRDK
SENT
LQVS
PPFG
RSHK
QQTD
QQTP
QQTF
QQTC
QQTN

one-hybrid fitness for binding NBS DNA, 0.375:
RRKC

one-hybrid fitness for binding NBS DNA, 0.387:
QQRF

one-hybrid fitness for binding NBS DNA, 0.495:
QTNH

one-hybrid fitness for binding NBS DNA, 0.405:
RMAS

one-hybrid fitness for binding NBS DNA, 0.202:
RRYK
